This is part of a sample that, as a whole, favours compounds with a hit. Of some 83,000 tested, about 20% had one in any assay.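 Compound tested at a single concentration for 48 hours in 96-well plates; a percent growth value below 10 was scored as active.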 Unmarked numbers belong to inactive results. Calls of active or inactive are those of the source.
The molecules below were run on OVCAR-5 ovarian (assay: NCI-60 one-dose screen, 48 h (100 = growth as untreated, 0 = no growth, -100 = all killed)). Conditions: 10 µM unless noted.

SMILES	growth
CC(C)(C)C(=O)OCOP(=O)(NCc1ccccc1)C1CCCN(O)C1=O (stereo not drawn)	94.5%
CCCc1cc(O)c2c3c(c(=O)oc2c1)CN(C)CC3	55.9%
Nc1c(F)cc(-c2nc3cc(F)ccc3[se]2)cc1F	31.1%
Fc1ccc2c(c1)c(-c1nc(-c3c[nH]c4ncccc34)cs1)cn2CCCCN1CCCCC1	-68.2% (active)
COc1ccc2nc(NC(=O)COc3cc(/C=C\c4cc(OC)c(OC)c(OC)c4)ccc3OC)sc2c1	71.6%
Oc1c(CCl)cc(Cl)cc1CCl	102%
COc1cc([C@@H]2c3cc4c(cc3[C@H](OC(C)=O)[C@H]3COC(=O)[C@H]23)OCO4)cc(OC)c1OC	56.4%
CCOC(=S)S[C@H]1C[C@@H]2[C@H](CC[C@]3(C)C(=O)CC[C@@H]23)[C@@]2(C)CCC(=O)C=C12	102%
CC1(C)N=C(N)N=C(N)N1c1ccc(CCC(=O)Nc2ccc(S(=O)(=O)F)cc2)c(Cl)c1	29%
Cc1c2cc(Cl)c3ccccc3c2c[n+]2ccccc12	77.6%
COc1cc(NC(C)CCCNC2CN3CCC2CC3)c2ncccc2c1 (stereo not drawn)	92.8%
COC(=O)[C@@H](C)C[C@H](Cc1ccccc1)NC(=O)c1csc([C@@H](C[C@H](C(C)C)N(C)C(=O)[C@@H](NC(=O)C23CC(NC(C)=O)(C2)C3)C2CC2)OC(C)=O)n1	103%
CC12CCC3C(CCC4=CC(=O)CCC43CF)C1CCC2=O (stereo not drawn)	118%

— PubChem BioAssay (NCI)
